Assay results: the supplement of paper PMC9694430

Key:
Experiment in all cases: thermal shift delta Tm vs DMSO control; higher = stronger stabilization (binding)
Settings in all cases: 12.5 µM; protein concentration 2 µM
[1] = test system: LOC_OS02G45750-cb003
In short: (§1)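 Rice kinase domain constructs were expressed in E. coli, purified, and tested by differential scanning fluorimetry with compound added in DMSO. Each well of a 96-well plate held 19.5 μl of 2 μM kinase in 100 mM potassium phosphate pH 7.5, 150 mM NaCl, 10% glycerol and 5 × SYPRO Orange, and fluorescence was read from 25°C to 95°C at 0.05°C/s. The melting temperature shift is the mean of triplicates, taken against protein with DMSO alone after Boltzmann fitting.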

[2] = test system: LOC_OS02G54510-cb004
In short: as §1

[3] = test system: LOC_OS03G04050-cb001
In short: as §1

[4] = test system: LOC_OS03G12390-cb001
In short: as §1

[5] = test system: LOC_OS03G27990-cb004
In short: as §1

[6] = test system: LOC_OS03G50450-cb001
In short: as §1

[7] = test system: LOC_OS03G50810-cb003
In short: as §1

[8] = test system: LOC_OS04G35114-cb001
In short: as §1

[9] = test system: T1, LOC_OS04G38480-cb003
T1 sequence (whole entry): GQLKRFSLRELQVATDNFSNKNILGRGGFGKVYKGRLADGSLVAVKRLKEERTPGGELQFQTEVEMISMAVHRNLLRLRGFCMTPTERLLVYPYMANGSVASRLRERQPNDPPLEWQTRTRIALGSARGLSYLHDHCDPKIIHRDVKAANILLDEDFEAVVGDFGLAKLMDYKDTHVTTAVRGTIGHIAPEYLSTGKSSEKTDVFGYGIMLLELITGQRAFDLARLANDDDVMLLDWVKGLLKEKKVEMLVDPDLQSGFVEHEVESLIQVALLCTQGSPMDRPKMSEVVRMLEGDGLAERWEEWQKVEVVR
In short: as §1

[10] = test system: T2, LOC_OS04G41100-cb001
T2 sequence (whole entry): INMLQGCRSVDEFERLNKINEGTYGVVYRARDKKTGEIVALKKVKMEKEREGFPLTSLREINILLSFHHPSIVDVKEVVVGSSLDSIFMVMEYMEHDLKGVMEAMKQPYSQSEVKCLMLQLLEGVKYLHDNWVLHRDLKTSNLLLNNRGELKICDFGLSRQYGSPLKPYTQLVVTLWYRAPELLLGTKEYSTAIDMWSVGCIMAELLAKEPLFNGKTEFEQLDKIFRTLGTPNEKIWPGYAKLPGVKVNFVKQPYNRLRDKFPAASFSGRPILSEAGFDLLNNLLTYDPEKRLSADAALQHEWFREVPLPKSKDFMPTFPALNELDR
In short: as §1

CN(C)Cc1cccc(N=C(c2ccccc2)c2c(O)[nH]c3cc(C(=O)N(C)C)ccc23)c1
thermal shift delta Tm [1]: 4.33 °C
thermal shift delta Tm [2]: 0.4 °C
thermal shift delta Tm [3]: 0.44 °C
thermal shift delta Tm [4]: 0.66 °C
thermal shift delta Tm [5]: 1.19 °C
thermal shift delta Tm [6]: 0.55 °C
thermal shift delta Tm [7]: 2.45 °C
thermal shift delta Tm [8]: 5.85 °C
thermal shift delta Tm [9]: 0.55 °C
thermal shift delta Tm [10]: 0.45 °C

CO[C@H]1C[C@@H]2CC[C@@H](C)[C@@](O)(O2)C(=O)C(=O)N2CCCC[C@H]2C(=O)O[C@H]([C@H](C)C[C@@H]2CC[C@H](n3cnnn3)[C@H](OC)C2)CC(=O)[C@H](C)/C=C(\C)[C@@H](O)[C@@H](OC)C(=O)[C@H](C)C[C@H](C)/C=C/C=C/C=C/1C [Zotarolimus(ABT-578)]
thermal shift delta Tm [1]: 1.04 °C
thermal shift delta Tm [2]: 0.46 °C
thermal shift delta Tm [3]: 0.79 °C
thermal shift delta Tm [4]: 0.05 °C
thermal shift delta Tm [5]: 0.77 °C
thermal shift delta Tm [6]: 0.89 °C
thermal shift delta Tm [7]: 0.33 °C
thermal shift delta Tm [8]: 0.66 °C
thermal shift delta Tm [9]: 2.27 °C
thermal shift delta Tm [10]: 0.4 °C

Fc1ccc2[nH]ccc2c1-c1nc(N2CCOCC2)c2sc(CN3CCN(CC4CC4)CC3)cc2n1
thermal shift delta Tm [1]: 0 °C
thermal shift delta Tm [2]: -0.03 °C
thermal shift delta Tm [3]: 0.21 °C
thermal shift delta Tm [4]: 0.01 °C
thermal shift delta Tm [5]: 0 °C
thermal shift delta Tm [6]: -0.17 °C
thermal shift delta Tm [7]: 1.38 °C
thermal shift delta Tm [8]: 0.63 °C
thermal shift delta Tm [9]: 0.91 °C
thermal shift delta Tm [10]: 0.18 °C

COc1cc2c(Oc3ccc4[nH]c(C)cc4c3F)ncnc2cc1OCCCN1CCCC1 [Cediranib (AZD2171)]
thermal shift delta Tm [1]: 1.17 °C
thermal shift delta Tm [2]: -0.01 °C
thermal shift delta Tm [3]: 0.25 °C
thermal shift delta Tm [4]: 1.5 °C
thermal shift delta Tm [5]: 0.44 °C
thermal shift delta Tm [6]: -0.12 °C
thermal shift delta Tm [7]: 2.04 °C
thermal shift delta Tm [8]: 5.53 °C
thermal shift delta Tm [9]: 0.23 °C
thermal shift delta Tm [10]: 0.71 °C

CS(=O)(=O)c1cccc(CNc2nc(Nc3ccc4c(c3)CCC(=O)N4)ncc2C(F)(F)F)c1
thermal shift delta Tm [1]: 10.4 °C
thermal shift delta Tm [2]: 1.28 °C
thermal shift delta Tm [3]: 0.17 °C
thermal shift delta Tm [4]: 5.43 °C
thermal shift delta Tm [5]: 1.28 °C
thermal shift delta Tm [6]: 3.56 °C
thermal shift delta Tm [7]: 4.21 °C
thermal shift delta Tm [8]: 3.71 °C
thermal shift delta Tm [9]: 2.37 °C
thermal shift delta Tm [10]: 2.51 °C

Cc1cccc(Nc2nc(NC3CCCCC3N)ncc2C(N)=O)c1 (stereo not given)
thermal shift delta Tm [1]: 0.65 °C
thermal shift delta Tm [2]: 1.67 °C
thermal shift delta Tm [3]: 0.03 °C
thermal shift delta Tm [4]: 2.43 °C
thermal shift delta Tm [5]: 3.15 °C
thermal shift delta Tm [6]: 4.23 °C
thermal shift delta Tm [7]: 1.34 °C
thermal shift delta Tm [8]: 0.3 °C
thermal shift delta Tm [9]: 1.83 °C
thermal shift delta Tm [10]: 0.73 °C

O=C(Nc1nccs1)C(c1cc(F)ccc1O)N1Cc2ccccc2C1=O (stereo not given)
thermal shift delta Tm [1]: 0.19 °C
thermal shift delta Tm [2]: 0.2 °C
thermal shift delta Tm [3]: -0.02 °C
thermal shift delta Tm [4]: -0.36 °C
thermal shift delta Tm [5]: 0.06 °C
thermal shift delta Tm [6]: -0.38 °C
thermal shift delta Tm [7]: 0.01 °C
thermal shift delta Tm [8]: 0.12 °C
thermal shift delta Tm [9]: 0.41 °C
thermal shift delta Tm [10]: 0.1 °C

COc1ccc(/C=C/C(=O)C2(C(=O)/C=C/c3ccc(OC)c(OC)c3)CCCCC2)cc1OC
thermal shift delta Tm [1]: 1.45 °C
thermal shift delta Tm [2]: 0.31 °C
thermal shift delta Tm [3]: 0.85 °C
thermal shift delta Tm [4]: -0.65 °C
thermal shift delta Tm [5]: 0.61 °C
thermal shift delta Tm [6]: 0.8 °C
thermal shift delta Tm [7]: -0.01 °C
thermal shift delta Tm [8]: 0.96 °C
thermal shift delta Tm [9]: 0.14 °C
thermal shift delta Tm [10]: 0.5 °C

Cc1nc(Nc2ncc(C(=O)Nc3c(C)cccc3Cl)s2)cc(N2CCN(CCO)CC2)n1 [Dasatinib]
thermal shift delta Tm [1]: 10.7 °C
thermal shift delta Tm [2]: 14 °C
thermal shift delta Tm [3]: 0.29 °C
thermal shift delta Tm [4]: 0.81 °C
thermal shift delta Tm [5]: 1.34 °C
thermal shift delta Tm [6]: 0.06 °C
thermal shift delta Tm [7]: 3.61 °C
thermal shift delta Tm [8]: 5.79 °C
thermal shift delta Tm [9]: 1.57 °C
thermal shift delta Tm [10]: 0.77 °C

Cc1cccc(CC(=O)N2CCc3c2ccc(-c2cn(C)c4ncnc(N)c24)c3F)n1
thermal shift delta Tm [1]: 1.87 °C
thermal shift delta Tm [2]: 0.61 °C
thermal shift delta Tm [3]: 0.63 °C
thermal shift delta Tm [4]: 0.44 °C
thermal shift delta Tm [5]: 0.12 °C
thermal shift delta Tm [6]: 0.29 °C
thermal shift delta Tm [7]: 0.3 °C
thermal shift delta Tm [8]: 0.7 °C
thermal shift delta Tm [9]: 3.73 °C
thermal shift delta Tm [10]: 0.27 °C

CS(=O)(=O)c1ccc(-c2cnc(N)c(C(=O)Nc3ccccc3)n2)cc1
thermal shift delta Tm [1]: 4.49 °C
thermal shift delta Tm [2]: 0.26 °C
thermal shift delta Tm [3]: 0.2 °C
thermal shift delta Tm [4]: 0.62 °C
thermal shift delta Tm [5]: 0.7 °C
thermal shift delta Tm [6]: 0.18 °C
thermal shift delta Tm [7]: 0.94 °C
thermal shift delta Tm [8]: 3.32 °C
thermal shift delta Tm [9]: 1.11 °C
thermal shift delta Tm [10]: 0.38 °C

Clc1ccc(Nc2nnc(Cc3ccncc3)c3ccccc23)cc1 [Vatalanib (PTK787) 2HCl]
thermal shift delta Tm [1]: 0.06 °C
thermal shift delta Tm [2]: 0.03 °C
thermal shift delta Tm [3]: 0.21 °C
thermal shift delta Tm [4]: -0.24 °C
thermal shift delta Tm [5]: 0.02 °C
thermal shift delta Tm [6]: -0.09 °C
thermal shift delta Tm [7]: -0.01 °C
thermal shift delta Tm [8]: 0.3 °C
thermal shift delta Tm [9]: -0.05 °C
thermal shift delta Tm [10]: 0.49 °C

C=CC(=O)Nc1cccc(Nc2nc(Nc3ccc(OCCOC)cc3)ncc2F)c1
thermal shift delta Tm [1]: 0 °C
thermal shift delta Tm [2]: 1.8 °C
thermal shift delta Tm [3]: 1.14 °C
thermal shift delta Tm [4]: 6.16 °C
thermal shift delta Tm [5]: 1.06 °C
thermal shift delta Tm [6]: 3.26 °C
thermal shift delta Tm [7]: 3.81 °C
thermal shift delta Tm [8]: 3.89 °C
thermal shift delta Tm [9]: 3.75 °C
thermal shift delta Tm [10]: 1 °C

NC(=O)c1cnc(N[C@@H]2CCCC[C@@H]2N)nc1Nc1cccc(-n2nccn2)c1
thermal shift delta Tm [1]: 2.02 °C
thermal shift delta Tm [2]: 2.55 °C
thermal shift delta Tm [3]: 0.07 °C
thermal shift delta Tm [4]: 1.42 °C
thermal shift delta Tm [5]: 1.98 °C
thermal shift delta Tm [6]: 3.61 °C
thermal shift delta Tm [7]: 0.99 °C
thermal shift delta Tm [8]: 1.31 °C
thermal shift delta Tm [9]: 0.85 °C
thermal shift delta Tm [10]: 0.63 °C

CC(C)Oc1ccc(-c2nn([C@@H](C)c3oc4ccc(F)cc4c(=O)c3-c3cccc(F)c3)c3ncnc(N)c23)cc1F
thermal shift delta Tm [1]: -0.54 °C
thermal shift delta Tm [2]: 0.17 °C
thermal shift delta Tm [3]: 0.23 °C
thermal shift delta Tm [4]: -0.28 °C
thermal shift delta Tm [5]: 0.5 °C
thermal shift delta Tm [6]: -0.25 °C
thermal shift delta Tm [7]: 0.13 °C
thermal shift delta Tm [8]: 1.09 °C
thermal shift delta Tm [9]: 1.36 °C
thermal shift delta Tm [10]: 0.19 °C

COc1cc2ncnc(Nc3ccc(Oc4ccccc4)cc3C)c2cc1OC
thermal shift delta Tm [1]: 1.39 °C
thermal shift delta Tm [2]: 0.53 °C
thermal shift delta Tm [3]: 0.35 °C
thermal shift delta Tm [4]: -0.19 °C
thermal shift delta Tm [5]: 0.39 °C
thermal shift delta Tm [6]: 0.77 °C
thermal shift delta Tm [7]: 0.51 °C
thermal shift delta Tm [8]: 4.14 °C
thermal shift delta Tm [9]: 1.19 °C
thermal shift delta Tm [10]: -0.13 °C

CS(=O)(=O)CCNCc1ccc(-c2ccc3ncnc(Nc4ccc(OCc5cccc(F)c5)c(Cl)c4)c3c2)o1
thermal shift delta Tm [1]: -0.27 °C
thermal shift delta Tm [2]: 0.18 °C
thermal shift delta Tm [3]: 0.24 °C
thermal shift delta Tm [4]: 0.39 °C
thermal shift delta Tm [5]: 0.11 °C
thermal shift delta Tm [6]: 0.01 °C
thermal shift delta Tm [7]: 0.17 °C
thermal shift delta Tm [8]: 0.48 °C
thermal shift delta Tm [9]: 0.99 °C
thermal shift delta Tm [10]: 0.27 °C

COc1ccc(Cl)cc1NC(=O)Nc1cc(C)nc2ccccc12
thermal shift delta Tm [1]: 0.37 °C
thermal shift delta Tm [2]: 0.12 °C
thermal shift delta Tm [3]: 0.38 °C
thermal shift delta Tm [4]: 0.21 °C
thermal shift delta Tm [5]: 0.52 °C
thermal shift delta Tm [6]: 0.68 °C
thermal shift delta Tm [7]: 0.32 °C
thermal shift delta Tm [8]: 0.93 °C
thermal shift delta Tm [9]: 0.32 °C
thermal shift delta Tm [10]: 0.36 °C

COc1cc2nccc(Oc3ccc(NC(=O)c4cn(C(C)C)c(=O)n(-c5ccc(F)cc5)c4=O)cc3F)c2cc1OC
thermal shift delta Tm [1]: 1.35 °C
thermal shift delta Tm [2]: 0.3 °C
thermal shift delta Tm [3]: 0.61 °C
thermal shift delta Tm [4]: 0.23 °C
thermal shift delta Tm [5]: 0.52 °C
thermal shift delta Tm [6]: 0.71 °C
thermal shift delta Tm [7]: 1.15 °C
thermal shift delta Tm [8]: 0.49 °C
thermal shift delta Tm [9]: 3.7 °C
thermal shift delta Tm [10]: 0.44 °C

Cc1cc(Nc2cc(N3CCN(C)CC3)nc(Sc3ccc(NC(=O)C4CC4)cc3)n2)n[nH]1 [Tozasertib (VX-680, MK-0457)]
thermal shift delta Tm [1]: 6.99 °C
thermal shift delta Tm [2]: 1.33 °C
thermal shift delta Tm [3]: 0.64 °C
thermal shift delta Tm [4]: 1.35 °C
thermal shift delta Tm [5]: 0.54 °C
thermal shift delta Tm [6]: 3.08 °C
thermal shift delta Tm [7]: 4.7 °C
thermal shift delta Tm [8]: 8.53 °C
thermal shift delta Tm [9]: 2.62 °C
thermal shift delta Tm [10]: 2.03 °C
